Hit rate of the full screen: of about 5,500 compounds, about 2,000 (36%) were called active. Another 18% or so got no clear call; they are omitted. Cut-off read from the data, not from the text of the source: active = normalized growth mostly below about 0.91 (no sharp cut-off); inconclusive = no clear call, values can overlap the other calls; inactive = mostly above about 0.92. The list shows a part of the results.
Assay: chemical genetic growth profiling, strain panel (AID 1159580);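 note: tested at 20 µM; growth read once vehicle control cultures reached saturation at 30 °C; 1 = growth at the plate median or of vehicle wells; lower values mean less growth of the strain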
Conditions: growth OD

Measured: normalized growth

COc1cc(-c2coc3cc(O[C@@H]4O[C@H](CO)[C@@H](O)[C@H](O)[C@H]4O)c(OC)c(O)c3c2=O)cc(O)c1OC
inactive: S. cerevisiae deletion strains, locus YJR066W, strain TOR1, active compounds read low 0.988 | S. cerevisiae deletion strains, locus YKL009W, strain mrt4, active compounds read low 1.02 | S. cerevisiae deletion strains, locus YKL068W, active compounds read low 0.995 | S. cerevisiae deletion strains, locus YKL085W, strain MDH1 (second series), active compounds read low 0.997 | S. cerevisiae deletion strains, locus YKL085W, strain MDH1, active compounds read low 0.997 | S. cerevisiae deletion strains, locus YKL160W, strain elf1, active compounds read low 0.993 | S. cerevisiae deletion strains, locus YKR001C, strain vps1, active compounds read low 1.01 | S. cerevisiae deletion strains, locus YKR026C, strain gcn3, active compounds read low 0.997 | S. cerevisiae deletion strains, locus YKR091W, strain srl3, active compounds read low 1 | S. cerevisiae deletion strains, locus YLL001W, strain dnm1, active compounds read low 0.965 | S. cerevisiae deletion strains, locus YLL026W, active compounds read low 0.995 | S. cerevisiae deletion strains, locus YLL041C, strain sdh2, active compounds read low 1 | S. cerevisiae deletion strains, locus YLR027C, strain aat2, active compounds read low 0.997 | S. cerevisiae deletion strains, locus YLR039C, strain RIC1, active compounds read low 1.02 | S. cerevisiae deletion strains, locus YLR058C, strain SHM2, active compounds read low 1.01 | S. cerevisiae deletion strains, locus YLR102C, strain apc9, active compounds read low 0.994 | S. cerevisiae deletion strains, locus YLR113W, strain HOG1, active compounds read low 0.975 | S. cerevisiae deletion strains, locus YLR221C, strain rsa3, active compounds read low 0.993 | S. cerevisiae deletion strains, locus YLR258W, strain gsy2, active compounds read low 0.984 | S. cerevisiae deletion strains, locus YLR262C, strain YPT6 (second series), active compounds read low 1 | S. cerevisiae deletion strains, locus YLR262C, strain YPT6, active compounds read low 1 | S. cerevisiae deletion strains, locus YLR268W, strain sec22, active compounds read low 1.03 | S. cerevisiae deletion strains, locus YLR320W, strain mms22, active compounds read low 0.986 | S. cerevisiae deletion strains, locus YLR330W, strain CHS5, active compounds read low 1.01 | S. cerevisiae deletion strains, locus YLR342W, strain FKS1 (second series), active compounds read low 1.05 | S. cerevisiae deletion strains, locus YLR342W, strain FKS1, active compounds read low 0.994 | S. cerevisiae deletion strains, locus YLR357W, strain rsc2, active compounds read low 0.956 | S. cerevisiae deletion strains, locus YLR370C, strain arc18, active compounds read low 1 | S. cerevisiae deletion strains, locus YLR371W, strain rom2, active compounds read low 1.01 | S. cerevisiae deletion strains, locus YLR384C, strain iki3, active compounds read low 0.988 | S. cerevisiae deletion strains, locus YLR418C, strain cdc73, active compounds read low 1.02 | S. cerevisiae deletion strains, locus YML016C, strain PPZ1, active compounds read low 0.981 | S. cerevisiae deletion strains, locus YML032C, strain rad52, active compounds read low 1.01 | S. cerevisiae deletion strains, locus YML120C, strain ndi1, active compounds read low 0.99 | S. cerevisiae deletion strains, locus YML124C, strain tub3, active compounds read low 0.99 | S. cerevisiae deletion strains, locus YMR058W, strain fet3, active compounds read low 0.998 | S. cerevisiae deletion strains, locus YMR078C, strain ctf18, active compounds read low 0.981 | S. cerevisiae deletion strains, locus YMR125W, strain sto1, active compounds read low 0.99 | S. cerevisiae deletion strains, locus YMR129W, active compounds read low 0.996 | S. cerevisiae deletion strains, locus YMR205C, strain PFK2, active compounds read low 0.981 | S. cerevisiae deletion strains, locus YMR223W, strain ubp8, active compounds read low 1 | S. cerevisiae deletion strains, locus YMR231W, strain pep5, active compounds read low 0.997 | S. cerevisiae deletion strains, locus YMR307W, strain GAS1, active compounds read low 1.04 | S. cerevisiae deletion strains, locus YNL067W, strain RPL9B, active compounds read low 0.994 | S. cerevisiae deletion strains, locus YNL071W, strain lat1, active compounds read low 1.01 | S. cerevisiae deletion strains, locus YNL128W, strain TEP1, active compounds read low 1.01 | S. cerevisiae deletion strains, locus YNL183C, strain NPR1, active compounds read low 0.962 | S. cerevisiae deletion strains, locus YNL209W, strain ssb2, active compounds read low 0.989 | S. cerevisiae deletion strains, locus YNL233W, strain BNI4, active compounds read low 1 | S. cerevisiae deletion strains, locus YNL248C, strain rpa49, active compounds read low 0.988 | S. cerevisiae deletion strains, locus YNL250W, strain rad50, active compounds read low 0.964 | S. cerevisiae deletion strains, locus YNL271C, strain bni1, active compounds read low 0.978 | S. cerevisiae deletion strains, locus YNL298W, strain CLA4, active compounds read low 0.989 | S. cerevisiae deletion strains, locus YNL307C, strain MCK1, active compounds read low 0.99 | S. cerevisiae deletion strains, locus YNL322C, strain KRE1 (second series), active compounds read low 0.977 | S. cerevisiae deletion strains, locus YNR049C, strain mso1, active compounds read low 1.01 | S. cerevisiae deletion strains, locus YNR052C, strain pop2, active compounds read low 0.964 | S. cerevisiae deletion strains, locus YOL012C, strain htz1 0.807 | S. cerevisiae deletion strains, locus YOL147C, strain pex11, active compounds read low 1.01 | S. cerevisiae deletion strains, locus YOR001W, strain rrp6, active compounds read low 0.948 | S. cerevisiae deletion strains, locus YOR061W, strain CKA2, active compounds read low 0.999 | S. cerevisiae deletion strains, locus YOR069W, strain VPS5, active compounds read low 0.986 | S. cerevisiae deletion strains, locus YOR070C, strain gyp1, active compounds read low 1.01 | S. cerevisiae deletion strains, locus YOR080W, strain dia2, active compounds read low 0.988 | S. cerevisiae deletion strains, locus YOR083W, strain WHI5, active compounds read low 1.02 | S. cerevisiae deletion strains, locus YOR106W, strain vam3, active compounds read low 0.98 | S. cerevisiae deletion strains, locus YOR136W, strain idh2, active compounds read low 0.992 | S. cerevisiae deletion strains, locus YOR144C, strain elg1, active compounds read low 0.996 | S. cerevisiae deletion strains, locus YOR184W, strain ser1, active compounds read low 1.05 | S. cerevisiae deletion strains, locus YOR231W, strain MKK1, active compounds read low 1.05 | S. cerevisiae deletion strains, locus YOR265W, strain rbl2, active compounds read low 1.01 | S. cerevisiae deletion strains, locus YOR270C, strain vph1, active compounds read low 1.02 | S. cerevisiae deletion strains, locus YOR290C, strain snf2, active compounds read low 1 | S. cerevisiae deletion strains, locus YOR316C, strain cot1, active compounds read low 0.985 | S. cerevisiae deletion strains, locus YPL051W, strain arl3, active compounds read low 0.961 | S. cerevisiae deletion strains, locus YPL055C, strain LGE1, active compounds read low 1.05 | S. cerevisiae deletion strains, locus YPL078C, strain atp4, active compounds read low 0.993 | S. cerevisiae deletion strains, locus YPL106C, strain sse1, active compounds read low 0.962 | S. cerevisiae deletion strains, locus YPL240C, strain hsp82, active compounds read low 1 | S. cerevisiae deletion strains, locus YPL256C, strain CLN2, active compounds read low 1.02 | S. cerevisiae deletion strains, locus YPR119W, strain clb2, active compounds read low 0.982 | S. cerevisiae deletion strains, locus YPR141C, strain kar3, active compounds read low 0.977 | S. cerevisiae deletion strains, locus YPR163C, strain tif3, active compounds read low 0.986 | S. cerevisiae deletion strains, locus YPR167C, strain met16, active compounds read low 0.993 | S. cerevisiae deletion strains, strain wtn01, active compounds read low 1.01 | S. cerevisiae strains, strain wild type, active compounds read low 1.01

Source: PubChem BioAssay AID1159580 (chemical genetic matrix, 2015)
